Screening results as filed in PubChem BioAssay.
The list is not random: actives were taken first. Their share in the collection is about 2.7%.
Peg3 prom inh = reduces Peg3 promoter-driven luciferase expression in HeLa. HeLa PEG-Prom luciferase reporter, luminescence, overnight. inhibition, % at 20 µM. 1.7% of 360,000 active;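 active means inhibition of at least 50% at 20 µM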
Shn3 inh set2 = Schnurri-3 reporter inhibition in Clone20 osteoblasts; Clone20 osteoblast Shn3 3'UTR firefly luciferase, 24 h; inhibition, % at 12.5 µM; 0.52% of 360,000 active;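 active means mean inhibition of at least 75% with every replicate also reaching 75%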
TRPM1 prom inh = MITF TRPM1 promoter inhibition in SK-MEL-5 cells; SK-MEL-5 TRPM1 promoter luciferase, 24 h; inhibition, % at 12.5 µM; 0.83% of 330,000 active;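 active means mean inhibition across replicates of 60% or more, whatever share of single replicates reaches that level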
KKLEB cytotox = CF airway cell cytotoxicity counter-screen. KKLEB CF airway cells viability, ATPlite luminescence, overnight; active compounds read low; cells stimulated with P. aeruginosa culture filtrate. activity change (cytotoxicity), % at 5 µM. 0.36% of 360,000 active. AID 602141;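 active means corrected activity change at or below -50% at 5 µM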
HIF-2a inh = HIF-2a inhibition | 786-0 RCC cells HIF-2a reporter, luciferase luminescence, overnight | inhibition, % at 18.8 µM | 0.72% of 360,000 active;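 active means inhibition of the luminescence signal of 40% or more relative to plate controls, in a single-dose primary screen at 18.75 µM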
CF NFkB inh = inhibitors of cystic fibrosis induced NF-kB. 0.86% of 360,000 active. KKLEB NF-kB-GFP reporter, PAF-induced, GFP fluorescence overnight. AID 588850. inhibition, % at 5 µM;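 active means at least 50% inhibition at 5 µM, scaled per plate between neutral and stimulator controls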;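 further: PAF is a Pseudomonas aeruginosa culture filtrate used as stimulus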
Large screens that a line does not name were inactive.

COc1cc(NC(=O)c2cc3nc(-c4ccccc4)cc(-c4ccccc4)n3n2)cc(OC)c1OC	Peg3 prom inh 57
O=C(Nc1cccc(Cl)c1)Nc1nnc(CSCCOc2ccc(Cl)cc2)s1	TRPM1 prom inh 67
CC(/C=C/c1cccc([N+](=O)[O-])c1)=N/NC(=O)c1cccnc1	none
OC(CNCCc1ccccc1)COc1ccc(OCC(O)CNCCc2ccccc2)cc1 (stereo unspecified)	Peg3 prom inh 102, TRPM1 prom inh 84 (no result: Shn3 inh set2)
ClCc1nnc(-c2cc3c(s2)CCCC3)o1	Peg3 prom inh 108
Cc1cccc(CNC(=O)C2CCC(=O)N(CCCc3ccccc3)C2)c1 (stereo unspecified)	none (no result: TRPM1 prom inh)
O=C(Nc1ccc(Cl)c(S(=O)(=O)N2CCOCC2)c1)c1n[nH]c(=O)c2ccccc12	none
CC1(C(=O)NCc2cccs2)Cc2c(-c3cccc(C(F)(F)F)c3)ccnc2O1 (stereo unspecified)	none (no result: TRPM1 prom inh)
CC(=O)Oc1ccccc1Cn1c(C)c(C(=O)NCc2cccc([N+](=O)[O-])c2)sc1=O	none (no result: TRPM1 prom inh)
Cc1nc2ccccn2c1C(=O)N/N=C/c1ccc([N+](=O)[O-])o1	TRPM1 prom inh 69
COc1cccc(-c2cc(NC=O)c3ncc(-c4cc(OC)c(OC)c(OC)c4)n3c2)c1	none (no result: TRPM1 prom inh)
COC(=O)C[C@H]1CC[C@@H]2[C@H](COC[C@H](O)CN2S(=O)(=O)c2ccccc2OC)O1	none (no result: Peg3 prom inh, Shn3 inh set2, TRPM1 prom inh, KKLEB cytotox, CF NFkB inh)
COc1ccc(/C=C2/SC(=S)N(CCCC(=O)Nc3cccc(O)c3)C2=O)cc1	HIF-2a inh 56
CCNC(=O)N(C)c1c(CC)nc2ccc(C(=O)N3CCN(S(=O)(=O)CC)CC3)cn12	none (no result: TRPM1 prom inh)
COc1ccc(C(C(=O)NC(C)(C)C)n2c(-c3ccc(-c4ccccc4)cc3)nc3ccccc32)cc1 (stereo unspecified)	none (no result: Peg3 prom inh, Shn3 inh set2, TRPM1 prom inh, KKLEB cytotox, CF NFkB inh)
CCCCn1c(N)c(N(CCOC)C(=O)CCS(=O)(=O)c2ccc(C)cc2)c(=O)[nH]c1=O	none (no result: TRPM1 prom inh)
Cc1cccc(-c2n[nH]nc2C2=CC(=O)CC(C)(C)C2)c1	none (no result: TRPM1 prom inh)
O=C(NC(=S)Nc1cccc(NC(=S)NC(=O)c2ccccc2)c1)c1ccccc1	none
O=C(NCC1CCCCC1)c1csc([C@@H]2O[C@H](CO)[C@H](O)[C@H](O)[C@H]2O)n1	none (no result: TRPM1 prom inh)
CC(=O)Nc1cn(-c2ccccc2)nc1-c1ccccc1	none
O=C(Nc1ccc(-c2nc3ccccc3[nH]2)cc1)c1ccc2c(c1)OCO2	Peg3 prom inh 64
O=C(CCCN1C(=O)C(=Cc2ccc3c(c2)OCO3)SC1=S)Nc1ccc(C(=O)O)c(O)c1	HIF-2a inh 51 (no result: TRPM1 prom inh)
COc1ccccc1CNc1nc(NCc2ccc3occc3c2)c2sccc2n1	Peg3 prom inh 90.5 (no result: TRPM1 prom inh)
O=C(O)c1ccc(NC2=C/C(=N/S(=O)(=O)c3ccccc3)c3ccccc3C2=O)cc1	Shn3 inh set2 inconclusive, TRPM1 prom inh 63, HIF-2a inh 44, CF NFkB inh 89
CCCCn1nc(C(=O)NC2CCCCC2)c2ccccc2c1=O	none (no result: TRPM1 prom inh)
COc1ccc(NC(=O)Nc2ccc3c(c2)C(=O)N([C@H](C)CO)C[C@H](C)[C@@H](CN(C)Cc2ccc(Cl)c(Cl)c2)OCCCC[C@@H](C)O3)cc1	Peg3 prom inh 86 (no result: TRPM1 prom inh)
Cc1nn(C)c(=O)n1N(C)c1ncc(C(F)(F)F)cc1Cl	Peg3 prom inh 67
CNC(=O)C1CN(C(=O)c2nn(Cc3ccccc3)c(=O)c3ccccc23)c2ccccc2O1 (stereo unspecified)	none (no result: TRPM1 prom inh)
CC(=O)C[C@@H]1SC[C@H](c2ccccc2)N1S(=O)(=O)c1ccc(C)cc1	none (no result: Peg3 prom inh, Shn3 inh set2, TRPM1 prom inh, KKLEB cytotox, CF NFkB inh)
COc1ccc(Nc2ccc3c(c2)=NC2(CCCCC2)[N+]=3[O-])cc1	Peg3 prom inh 95, TRPM1 prom inh 86, CF NFkB inh 64
COc1ccc(C(=O)OCC(=O)Nc2ncc([N+](=O)[O-])s2)cc1OC	Shn3 inh set2 86
CCOc1ccc(CCN2C(=S)N([C@@H](CC(C)C)CN3CCC[C@@H]3CN3C(=S)NC[C@@H]3CC(C)C)C[C@@H]2Cc2ccc(O)cc2)cc1	none (no result: TRPM1 prom inh)
CCCCSc1nc(C)cc(SCC(=O)N/N=C/c2cccc(OC)c2O)n1	Peg3 prom inh 53
CCOc1cc(/C=C/c2nc3cc(C)c(C)cc3s2)ccc1OCC(=O)N1CCOCC1	none
OC[C@@H]1CN(Cc2cccc3ccccc23)C[C@H](n2cnc3c(NCc4ccco4)ncnc32)O1	none (no result: TRPM1 prom inh)
c1cc(-c2cc3cc(N4CCOCC4)ccc3o2)cs1	KKLEB cytotox -70
Cc1coc2c(C)c3oc(=O)c(CCC(=O)N[C@H](C(=O)O)C(C)C)c(C)c3cc12	none (no result: TRPM1 prom inh)
CCc1nc2ccc(C(=O)Nc3cccc(NS(C)(=O)=O)c3)cn2c1N(C)Cc1nccn1C	none (no result: TRPM1 prom inh)
COc1ccc(NC(=O)c2cc(C3CCCCN3C(=O)c3ccccc3)on2)c(C)c1 (stereo unspecified)	none (no result: TRPM1 prom inh)
CC(NC(=O)C12CC3CC(CC(C3)C1)C2)C(=O)NN=Cc1ccc([N+](=O)[O-])o1 (stereo unspecified)	TRPM1 prom inh 62
CCOC(=O)C1=CCN(S(=O)(=O)c2ccc(C)cc2)C1c1cccc(C)c1 (stereo unspecified)	none (no result: TRPM1 prom inh)
Cc1onc(-c2c(F)cccc2Cl)c1C(=O)Nc1ccc(S(=O)(=O)N2CCOCC2)cc1	none
O=C(CCN1C(=O)/C(=C/c2ccc(F)cc2)SC1=S)NCCc1ccc(O)cc1	Peg3 prom inh 83.0
O=C(Nc1ccccc1)c1ccccc1Oc1ccc(C(F)(F)F)cc1[N+](=O)[O-]	Peg3 prom inh 56.1
O=C(N/N=C/c1ccccn1)c1[nH]c2ccc([N+](=O)[O-])cc2c1-c1ccccc1	Peg3 prom inh 55
Cc1c(CCOC(=O)CC23CC4CC(CC(C)(C4)C2)C3)sc[n+]1CC(=O)c1ccccc1	Peg3 prom inh 84, TRPM1 prom inh 84
CCOC(=O)/C(C#N)=C/c1cccc(C)c1	Peg3 prom inh 73
COc1ccc2nc(NN=C(C)c3ccccn3)cc(C)c2c1	Shn3 inh set2 86, TRPM1 prom inh 77
COc1ccc(C=C2CCc3ccccc3C2=O)cc1	KKLEB cytotox -52 (no result: TRPM1 prom inh)
CN1CCN(c2ccc(-c3cc(NC=O)c4ncc(-c5ccccc5)n4c3)cc2)CC1	Peg3 prom inh 79 (no result: TRPM1 prom inh)
O=C1CC(c2ccc(O)c(O)c2)Oc2cc(O)cc(O)c21 (stereo unspecified)	none
OC[C@@H]1CN(Cc2cccs2)C[C@H](n2cnc3c(NCc4ccncc4)ncnc32)O1	none (no result: TRPM1 prom inh)
C[C@@H]1CCCCO[C@H](CN(C)Cc2ccc(Cl)c(Cl)c2)[C@H](C)CN([C@@H](C)CO)C(=O)c2cc(NC(=O)Nc3ccc(F)cc3)ccc2O1	none (no result: TRPM1 prom inh)
C=C(CN(C)C)C(=O)c1cc(C)ccc1C	Peg3 prom inh 99.9, Shn3 inh set2 94.9, TRPM1 prom inh 106.3, HIF-2a inh 90.4
O=C(N/N=C/c1ccc([N+](=O)[O-])o1)C1CCCC1	none
CNc1nc(NCc2ccc(C)cc2C)c2sccc2n1	none (no result: TRPM1 prom inh)
CC(=O)Nc1ccc(C(=O)N2CCCC(c3cc(C(=O)Nc4ccccc4Cl)no3)C2)cc1 (stereo unspecified)	none (no result: TRPM1 prom inh)
C/C(=N/NC(=O)C(O)(c1ccccc1)c1ccccc1)c1ccc([N+](=O)[O-])o1	TRPM1 prom inh 65
Cc1ccc(S(=O)(=O)N(C(=O)c2ccncc2)c2ccc(OC(=O)c3ccncc3)c3ccccc23)c(C)c1	Peg3 prom inh 50.8
O=C(CSc1ccccc1)Nc1ccc(-c2nc3ccccc3[nH]2)cc1	none
O=C(N/N=C/c1ccc([N+](=O)[O-])o1)c1ccc(O)cc1	TRPM1 prom inh 87
COc1ccc(-c2csc(C(C)(O)c3ccc(OC)cc3)n2)cc1 (stereo unspecified)	none (no result: TRPM1 prom inh)
